In paper PMC7826789 (International Journal of Molecular Sciences, 2021):

Each compound was assayed on FLT3(ITD,D835V). Conditions: Compound Concentration (nM):1000.
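Further: KINOMEscan scanMAX binding as percent activity remaining versus control; lower means stronger binding.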

| Compound | Percent Control |
| --- | --- |
| CN(C)CCNC(=O)Nc1ccc(N(C)c2ccnc(Nc3ccc(CS(C)(=O)=O)cc3)n2)cc1.Cl [GW830900A] | 22% |
| C/C(Nc1ccc(S(N)(=O)=O)cc1)=C1/C(=O)Nc2ccccc21 [GW335962X] | 0.8% |
| Cc1cc(O)cc(C)c1/C=C/c1cncc(C(N)=O)c1 [GW435821X] | 100% |
| COc1cc(C)c(N(C)C(=O)CN(C)C)cc1Nc1nc(Nc2cccc(F)c2C(N)=O)c2cc[nH]c2n1 [GSK2219385] | 88% |
| COC(=O)Nc1nc2ccc(Oc3ccc(NC(=O)Nc4cc(C(F)(F)F)ccc4F)cc3)cc2s1.Cl [GW693917A] | 83% |
| NS(=O)(=O)c1ccc(Nc2ncc(-c3ccccc3)o2)cc1 [GW572399X] | 29% |
| CN(C)c1cc2c(Nc3ccc4c(cnn4Cc4ccccc4)c3)ncnc2cn1 [GW282974X] | 100% |
| CCc1ccc(Oc2nccc(-c3c(-c4ccc(F)cc4)ncn3C3CCNCC3)n2)cc1 [SB-242719] | 89% |
| Nc1ncnc2occ(-c3ccc(NC(=O)Nc4cc(C(F)(F)F)ccc4F)cc3)c12 [GW770249X] | 52% |
| CN1CCN(C(=O)c2ccc(NC(=O)Nc3ccc(N(C)c4ccnc(Nc5ccc(CS(C)(=O)=O)cc5)n4)cc3)cc2)CC1.Cl [GW830263A] | 8.9% |
| COc1cc2ncn(-c3cc(O[C@H](C)c4ccccc4Cl)c(C(N)=O)s3)c2cc1OC [GSK237701A] | 5.9% |
| COc1ccc(COc2ccc(Cc3cnc(N)nc3N)cc2OC)cc1 [GW632580X] | 100% |
| CCn1c(-c2nonc2N)nc2c(C#CC(C)(C)O)nc(OCCNC)cc21.Cl [GSK949675] | 100% |
| COc1cc(/C=N/Nc2ncnc3[nH]ncc23)ccc1O [GW578748X] | 4.5% |
| COc1cc(N2CCN(C(C)C)CC2)ccc1Nc1nc(Nc2ccc(F)cc2C(=O)NC[C@@H](O)CO)c2cc[nH]c2n1 [GSK1392956A] | 79% |
| Cl.c1ccc(Cc2nc3ccc(Nc4ncnc5ccccc45)cc3[nH]2)cc1 [GR269666A] | 100% |
| C[C@@H](Oc1cc(-n2cnc3ccc(OC4CCN(C)CC4)cc32)sc1C(N)=O)c1ccccc1Cl [GSK579289A] | 15% |
| CC1=C(C(=O)Nc2ccc3[nH]ncc3c2)C(c2ccc(Cl)c(Cl)c2)CC(=O)N1 (stereo not shown) [GSK299115A] | 80% |
| COc1cccc(-n2ncc3c(N/N=C/c4ccncc4)ncnc32)c1 [GW784752X] | 10% |
| COc1cc2ncnc(Nc3ccc4c(cnn4Cc4ccccc4)c3)c2cc1OC.Cl [GW282449A] | 90% |

| Compound | Percent Control |
| --- | --- |
| Cl.O=C(Nc1ccc(Oc2ccc3[nH]c(NC(=O)c4ccco4)nc3c2)cc1)Nc1cc(C(F)(F)F)ccc1F [GW683134A] | 96% |
| CC(C)COC(=O)c1ccc2c(c1)/C(=C/Nc1ccc(S(N)(=O)=O)cc1)C(=O)N2 [GW416981X] | 0% |
| COc1ccc2[nH]c3c4[nH]c5ccc(OC)cc5c4c4c(c3c2c1)C(=O)NC4=O [GW296115X] | 0% |
| COc1ccc2c(-c3ccnc(Nc4cccc(OC(F)(F)F)c4)n3)cnn2n1 [GW810372X] | 65% |
| COc1ccc2cc(-c3c(-c4ccncc4)nc(-c4ccc(S(C)(=O)=O)cc4C)n3C)ccc2c1 [SB-633825] | 80% |
| O=C1Nc2ccc(C(=O)c3ccco3)cc2C1=Cc1cc(Cl)c(O)c(Cl)c1 [GW406108X] | 12% |
| CCS(=O)(=O)c1ccc(OC)c(Nc2ncc(-c3cccc(F)c3)o2)c1 [GW621970X] | 0% |
| CC1=C(C(=O)Nc2ccc3[nH]ncc3c2)C(c2ccc3ccccc3c2)CC(=O)N1 (stereo not shown) [GSK270822A] | 73% |
| COc1cc(C=NNc2ncnc3c2cnn3-c2ccccc2)ccc1O [GW513184X] | 16% |
| Cl.O=C(O[C@H]1CN[C@H](C#Cc2cc3ncnc(Nc4ccc5c(cnn5Cc5ccccc5)c4)c3s2)C1)N1CCOCC1 [GSK200398A] | 88% |
| O=C(Nc1n[nH]c2nc(-c3ccc(O)cc3)c(Br)cc12)C1CC1 [SB-725317] | 35% |
| Cl.O=C(Nc1ccc(Oc2ccc3[nH]c(NC(=O)c4ccccc4)nc3c2)cc1)Nc1cc(C(F)(F)F)ccc1F [GW709042A] | 95% |
| CCS(=O)(=O)c1ccc(OC)c(Nc2ncc(-c3cccc(OC)c3)o2)c1 [GW580509X] | 0% |
| COc1ccccc1-c1cc(/C=C2\C(=O)Nc3ncc(Br)cc32)cc(Br)c1O [GW442130X] | 92% |
| NS(=O)(=O)c1ccc(N/N=C2\C(=O)Nc3ccc(C(=O)NCCc4c[nH]cn4)cc32)cc1 [GW300660X] | 1.8% |
| NS(=O)(=O)c1ccc(N/N=C2\C(=O)Nc3ccc(C(=O)NCc4ccncc4)cc32)cc1 [GW300657X] | 0.6% |
| NS(=O)(=O)c1ccc(N/N=C2\C(=O)Nc3ccc(Cl)cc32)cc1 [GW280670X] | 60% |
| Cl.O=S1CCN(Cc2ccc(-c3ccc4ncnc(Nc5ccc(OCc6ccccc6)c(F)c5)c4c3)o2)CC1 [GW576924A] | 100% |
| NS(=O)(=O)c1ccc(N/N=C2\C(=O)Nc3ccc(-c4cnco4)cc32)cc1 [GW276655] | 4.3% |
| COc1cccc(-c2c[nH]c3c(N/N=C/c4ccncc4)ncnc23)c1 [GW814408X] | 3.9% |
